These results are taken from PubChem BioAssay AID2685 (National Center for Advancing Translational Sciences (NCATS), 2010).

Hit rate of the full screen: of about 320,000 compounds, about 2,100 (0.66%) were called active. Inconclusive results (about 53%) are left out. Calls follow the shape of the dose curve; as a rule, active = well fitted inhibition curve with a large enough effect in the signal ratio, with a control signal flat (not every such curve was filed as active); inconclusive = small, poorly fitted or top-dose-only effect, or effect the other way, or a change in a side signal; inactive = flat fitted curve, though single readings scatter; the % refers to the signal ratio. What follows is part of a selection rich in actives, with near analogues and random picks from the rest.
Potency is read from the fitted curve at half-maximal effect.

This test can be described thus: qHTS Assay for Lipid Storage Modulators in Drosophila S3 Cells.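 As to cell number change: cells counted by Cell Tracker Red CMTPX staining in the red channel.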 As to lipid storage change, negative = inhibition: % is scaled to controls: 0 for no effect and ±100 for the full control effect. To be noted: BODIPY lipid droplet fluorescence, 18-24 h, cells fed with added oleic acid; cell number change: measured here: cell count max response; series mostly up to 46.1 µM; lipid storage change, negative = inhibition: at the top concentration. The essentials: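 Drosophila S3 cells loaded with oleic acid (400 uM, as added) and compounds at several concentrations; lipid droplets imaged by 488-nm laser-scanning cytometry, 500–530 nm intensity and object ratio to cell channel. Percent activity normalized to 20 uM Triacsin C.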
Turning to `O=C(CNC(=O)c1ccco1)OCC(=O)c1ccc(Cl)cc1`, the “lipid storage change, negative = inhibition” value is -4.23% (inactive) and the cell number change came to 3.11%.

Turning to `COc1ccc(NC(=O)C2C3C=CC4(O3)C2C(=O)N(CCN2CCCCC2C)C4C(=O)NC2CCCC(C)C2C)cc1` (configuration not stated), the molecule was classed as inactive and the cell number change is -11.9%. In the case of `Cc1ccccc1NC(=O)C(=O)Nc1ccccc1C`, the “lipid storage change, negative = inhibition” value was 7.41% (inactive) and the cell number change was 0.926%. For `CCN1C(=O)[C@H]2[C@@H](c3ccc(C)cc3)N3C(=O)N(c4ccc(C(F)(F)F)cc4)C(=O)[C@@]3(CC(C)C)[C@H]2C1=O`, the Potency is 18.4 µM (active) and the cell number change is 11.1%. For the molecule `COCCn1c(SCC(=O)NC(C)c2ccc(F)cc2)nc2ccccc21` (configuration not stated), the “lipid storage change, negative = inhibition” value is -22.5% (inactive) and the cell number change amounted to 25.2%. For `CN(C)c1ccc(NC(=O)C[n+]2ccccc2)cc1` the same measures were 22.6% (inactive) and 22.5%. `COc1ccc(CNC(=O)CCNS(=O)(=O)c2ccc3c(c2)oc(=O)n3C)cc1`: the “lipid storage change, negative = inhibition” value is -3.68% (inactive).

With `Cc1cccc(C(=O)NCCC(=O)NCc2ccccc2Cl)c1`, the Potency was 1.84 µM (active) and the cell number change is -17.5%. As for `CCCCn1c(N)c(N(CC)C(=O)c2ccc([N+](=O)[O-])c(C)c2)c(=O)[nH]c1=O`, the molecule was called inactive and the cell number change stood at 6.41%. With `Clc1ccccc1-c1ncnc2ccc(Br)cc12`, the “lipid storage change, negative = inhibition” value is -0.0835% (inactive) and the cell number change is -18.5%. Regarding `NC(=O)C(c1ccc(Cl)cc1)c1ncc(C(F)(F)F)cc1Cl` (configuration not stated), the “lipid storage change, negative = inhibition” value is 20.1% (inactive) and the cell number change is 6.15%. Take `CC(C)Sc1nc2c(cnn2-c2ccc(F)cc2)c(=O)[nH]1`: the call was inactive.

On to `CCCCN(C(=O)c1ccccc1OCc1ccc(F)cc1)c1c(N)n(CCC)c(=O)[nH]c1=O`, for which the “lipid storage change, negative = inhibition” value was 9.4% (inactive) and the cell number change was -14.3%. On to `CCn1c2ccc(C)cc2c2nc3cc(C(=O)O)ccc3nc21`, for which the “lipid storage change, negative = inhibition” value was -18% (inactive) and the cell number change is -5.53%.

Regarding `O=C(C(c1ccccc1)c1ccccc1)N1CCN(CC(O)COc2ccccc2)CC1` (configuration not stated), the Potency was 4.61 µM (active) and the cell number change was -10.2%. As for `O=C(O)c1cc(-c2ccccc2)n[nH]1`, the “lipid storage change, negative = inhibition” value was 8.55% (inactive) and the cell number change is -6.51%. For `COC(=O)c1ccc(NC(=O)CSc2nc(=O)n3cccc(C)c3n2)cc1` the same measures were 8.53% (inactive) and -5.09%. With `COc1ccc(C(=O)N/C(=C\c2cn(C)c3ccccc23)C(=O)N2CCOCC2)cc1OC`, the Potency was 23.1 µM (active) and the cell number change was 9.92%. Regarding `Cc1ccc(C)c(OCCC(=O)OCC(=O)Nc2cccc(S(=O)(=O)N3CCCC3)c2)c1`, the “lipid storage change, negative = inhibition” value is -3.7% (inactive) and the cell number change came to 13%. With `O=C(COC(=O)c1c2c(nc3ccccc13)CCCC2)c1cccs1`, the “lipid storage change, negative = inhibition” value is -22.3% (inactive) and the cell number change is 9.93%.

With `CS(=O)(=O)c1ccc(S(=O)CC(=O)OCc2ccccc2)c([N+](=O)[O-])c1` (configuration not stated), the Potency is 29.1 µM (active) and the cell number change worked out at -65.2%. As to `O=C(O)c1ccc(NC(=O)c2cn(-c3ccccc3)nc2-c2cccc(Cl)c2)cc1`, the “lipid storage change, negative = inhibition” value was -13.3% (inactive) and the cell number change was found to be 4.66%. For `O=c1c(Cc2ccc(Cl)cc2)c(O)ccn1Cc1cccs1`, the “lipid storage change, negative = inhibition” value is -8.38% (inactive) and the cell number change came out at 1.85%.

In the case of `CCOc1ccc(C(=O)Nc2ccccc2-c2ccccc2)cc1Cl`, the “lipid storage change, negative = inhibition” value was 16.7% (inactive) and the cell number change amounted to -2.51%. In the case of `C/C(=N\NC(=O)CCc1ccc(S(=O)(=O)N2CCOCC2)cc1)c1ccccc1Cl`, the “lipid storage change, negative = inhibition” value was -11% (inactive) and the cell number change was 15.6%. On to `O=C(CCCOc1ccc(Cl)cc1Cl)NCCc1nnc2ccccn12`, for which the molecule was called inactive and the cell number change is 33.2%. Take `Cc1cccc(NC(=O)C2CC(=O)n3cnnc3S2)c1` (configuration not stated): the Potency is 13 µM (active) and the cell number change was -1.17%.

With `Cc1ccc(S(=O)(=O)CCC(=O)Nc2nc(C(C)(C)C)cs2)cc1`, the Potency was 23.1 µM (active) and the cell number change was -1.15%. As to `COc1ccc2cc(CCNC(=O)c3cccc([N+](=O)[O-])c3)c(=O)[nH]c2c1`, the “lipid storage change, negative = inhibition” value is 1.68% (inactive) and the cell number change is 9.49%. Take `Cc1cc(N=Nc2c(O)c3ccccc3[nH]c2=O)ccc1N=Nc1ccc(C(=O)N(C)C)cc1`: the Potency is 20.6 µM (active) and the cell number change is -11.6%.

In the case of `COC(=O)c1ccccc1NC(=O)C1CCCO1` (configuration not stated), the “lipid storage change, negative = inhibition” value is 5.7% (inactive) and the cell number change was found to be -0.0238%.

`O=C(NC1CC1)C1=C[C@H](c2ccc3c(c2)OCO3)C[C@H](OCc2ccc(CO)cc2)O1`: the “lipid storage change, negative = inhibition” value was 9.56% (inactive) and the cell number change is 3.05%. On to `C=CCNC(=O)c1ccc(Sc2ccc(C)cc2)c([N+](=O)[O-])c1`, for which the “lipid storage change, negative = inhibition” value was -20% (inactive) and the cell number change was -8.5%. Regarding `CCCCn1c(=O)[nH]c(=O)c2c1nc(-c1ccc(-c3ccc(F)cc3)o1)n2C`, the “lipid storage change, negative = inhibition” value is 26% (inactive) and the cell number change was 10.6%. Turning to `CC(Oc1ccc(Br)cc1)C(=O)Nc1ccc(N2CCOCC2)cc1N1CCOCC1` (configuration not stated), the molecule was called inactive and the cell number change stood at -0.694%. As to `COC(=O)CNC(=O)CSc1nc(N)cc(=O)[nH]1`, the “lipid storage change, negative = inhibition” value is -9.71% (inactive) and the cell number change was -9.53%. On to `COc1ccc(-c2[nH]ncc2/C=N/NC(=O)c2ccc(Br)cc2)c(OC)c1`, for which the “lipid storage change, negative = inhibition” value is 15.5% (inactive) and the cell number change was 3.28%.

In the case of `O=C(COC(=O)c1cccnc1Cl)Nc1cccc(S(=O)(=O)N2CCCCC2)c1`, the “lipid storage change, negative = inhibition” value is -4.42% (inactive) and the cell number change was -11.8%.

Take `COC(=O)CCCCCCCCCC[N+]1(C)CCCCC1`: the “lipid storage change, negative = inhibition” value was 7.23% (inactive) and the cell number change came out at 12.8%.

For `Cc1cc(Nc2ccc(Br)cc2)nc(-c2ccccc2O)n1`, the Potency is 1.16 µM (active) and the cell number change is 5.51%. For the molecule `N#Cc1ccc(C(CC(=O)O)N2Cc3ccccc3C2=O)cc1` (configuration not stated), the “lipid storage change, negative = inhibition” value was 1.6% (inactive) and the cell number change was found to be 6.48%. Take `COc1ccc(OC)c(C2=NOC(C(=O)NCc3cccs3)C2)c1` (configuration not stated): the “lipid storage change, negative = inhibition” value is -0.872% (inactive) and the cell number change was 19.5%.

Regarding `Cc1ccc(S(=O)(=O)NNC(=O)c2csnn2)cc1`, the “lipid storage change, negative = inhibition” value is -10.6% (inactive). On to `CN(CCOc1ccccc1Cl)Cc1ccccc1`, for which the Potency was 23.1 µM (active) and the cell number change worked out at -8.5%. For the molecule `COc1ccc(/C=N/NC(=O)c2cccnc2)cc1CN1CCN(c2ccc(F)cc2)CC1`, the molecule was called inactive and the cell number change was 3.44%.
